Laboratory results as given in PubChem BioAssay (NCI).
Compounds without any hit were thinned out: in the full panel of roughly 83,000, 20% have a hit.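 Growth was measured after 48 h exposure to one concentration of compound in 96-well plates. Values under 10 count as active.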 Active and inactive are the calls of the source.

Columns and labels:
Experiment in all cases: NCI-60 one-dose screen, 48 h (100 = growth as untreated, 0 = no growth, -100 = all killed)
Settings in all cases: 10 µM unless noted
EKVX NSCLC = tested on: EKVX NSCLC
SN12C renal = tested on: SN12C renal
UO-31 renal = tested on: UO-31 renal
TK-10 renal = tested on: TK-10 renal
ACHN renal = tested on: ACHN renal
CAKI-1 renal = tested on: CAKI-1 renal
A498 renal = tested on: A498 renal
MOLT-4 leukemia = tested on: MOLT-4 leukemia
CCRF-CEM leukemia = tested on: CCRF-CEM leukemia

Measured: growth

COc1ccccc1CNCCCN1C(=O)c2ccc3c4c(ccc(c24)C1=O)C(=O)N(CCCNCCCCN)C3=O
active: EKVX NSCLC 8.85% | SN12C renal -39.3% | TK-10 renal -1.84% | ACHN renal 7.77% | A498 renal -52% | MOLT-4 leukemia 0.762%
inactive: UO-31 renal 11.2% | CAKI-1 renal 33.7%

COc1cccc(-c2nn(-c3ccccc3)cc2-c2ccnc(NCCCNC(=O)Nc3ccc(Cl)c(Cl)c3)c2)c1
active: UO-31 renal -34.4% | A498 renal 4.95% | CCRF-CEM leukemia 1.35%
inactive: EKVX NSCLC 37.8% | SN12C renal 37.5% | TK-10 renal 45.7% | ACHN renal 32.9% | CAKI-1 renal 24%

CNS(=O)(=O)c1n[nH]nc1-c1cc(C(C)(C)C)c(O)c(C(C)(C)C)c1
inactive: SN12C renal 103% | UO-31 renal 84.2% | TK-10 renal 111% | ACHN renal 98.7% | CAKI-1 renal 95.1% | A498 renal 100% | MOLT-4 leukemia 96.9%

CC/C=C\C/C=C\C[C@H](O)C/C=C1/C(=O)C=C[C@@H]1C/C=C\CCCC(=O)O
inactive: EKVX NSCLC 95.3% | SN12C renal 16.9% | UO-31 renal 57% | TK-10 renal 79% | ACHN renal 60.2% | CAKI-1 renal 37.8% | A498 renal 96.6%
active: MOLT-4 leukemia 7.61%

COc1ccc(C(=NN=C(N)N)c2ccc(OC)cc2)cc1
inactive: EKVX NSCLC 81.9% | SN12C renal 49.9% | UO-31 renal 62.4% | TK-10 renal 40.1% | ACHN renal 37.6% | CAKI-1 renal 73.4% | A498 renal 66.7% | CCRF-CEM leukemia 60% | MOLT-4 leukemia 40%

O=C(CSc1nccc(Nc2ccc(S(=O)(=O)Nc3nccs3)cc2)n1)c1ccc(F)cc1
inactive: EKVX NSCLC 97.5% | SN12C renal 110% | UO-31 renal 75.8% | TK-10 renal 110% | ACHN renal 103% | CAKI-1 renal 96.4% | A498 renal 109% | CCRF-CEM leukemia 108% | MOLT-4 leukemia 115%

Cc1cc(=O)[nH]c(N=Nc2c(O)[nH]c3ccccc23)n1
inactive: EKVX NSCLC 111% | SN12C renal 102% | UO-31 renal 84.9% | TK-10 renal 112% | ACHN renal 101% | CAKI-1 renal 96.1% | A498 renal 127% | CCRF-CEM leukemia 94.6% | MOLT-4 leukemia 109%

O=c1cc(C2NNC(=S)N2)c2ccc3ccccc3c2o1 (configuration not stated)
inactive: EKVX NSCLC 64.5% | SN12C renal 100% | UO-31 renal 70.6% | TK-10 renal 126% | ACHN renal 94.7% | CAKI-1 renal 85.1% | A498 renal 88.1% | MOLT-4 leukemia 102%

CC(CCc1ccc(Cl)c(Cl)c1)NCc1ccc(C(C)(C)C)cc1 (configuration not stated)
inactive: EKVX NSCLC 102% | SN12C renal 91.9% | UO-31 renal 78.6% | TK-10 renal 78.4% | ACHN renal 92.7% | CAKI-1 renal 85.9% | A498 renal 90.8% | CCRF-CEM leukemia 77.2%

Cn1c(-c2c(N)n(Cc3ccc(C(F)(F)F)cc3)c3nc(C#N)c(C#N)nc23)nc2ccccc21
active: EKVX NSCLC 1.13% | UO-31 renal -23% | TK-10 renal -12.9% | ACHN renal 3.12% | CAKI-1 renal 9.68% | A498 renal -6.26% | MOLT-4 leukemia -16.8%
inactive: SN12C renal 14.4%

COc1cc2c(cc1-c1c(C)noc1C)ncc1nc(C3CCCCC3)n(C3CCC(OC(F)F)CC3)c12 (configuration not stated)
inactive: EKVX NSCLC 41.1% | SN12C renal 52.7% | TK-10 renal 24.1% | ACHN renal 37.4% | CAKI-1 renal 42.7% | A498 renal 28.3% | MOLT-4 leukemia 18.4%
active: UO-31 renal 8.28%

CCOC(=O)c1c(-c2ccc(Cl)cc2)c(C#N)c(=O)n(-c2ccccc2CC)c1N
inactive: SN12C renal 92.1% | UO-31 renal 71.6% | TK-10 renal 117% | ACHN renal 89.5% | CAKI-1 renal 105% | A498 renal 97.5% | CCRF-CEM leukemia 17.7%
